Test results as given in PubChem BioAssay AID1347432 (National Center for Advancing Translational Sciences (NCATS), 2020).
Values without a mark were called inactive. Activity calls are given as the source filed them. Calls come from the whole dose curve; as a rule, active = well fitted curve in the direction sought with a large enough effect; inactive = no such curve, though single readings can be large or run the other way.

target: Uracil-DNA glycosylase (Escherichia coli (strain K12)) (UniProt P12295); assay: Confirmatory (Round 2) qHTS assay for inhibitors of Activation Induced Cytidine Deaminase (AID): UDG counterscreen signal; settings: FRET fluorescence, 4 h; series mostly up to 78.4 µM; activity change, negative = inhibition: at the top concentration
Excerpt: Assay Provider (PI) Patricia Gearhart Ph.D. National Institute on Aging National Institute of Health (NIH), Bethesda, MD Assay Provider (PI) Rahul Kohli Ph.D. Perelman School of Medicine University of Pennsylvania, Philadelphia, PA Activation-Induced Deaminase (AID) is a cytosine deaminase which converts cytosine into uracil within stretches of ssDNA. The presence of uracil in DNA initiates a cascade of mutagenic DNA repair to introduce point mutations and DNA double strand breaks. Specific targeting of AID to the immunoglobulin heavy chain loci (Igh) promotes mutagenesis in the antibody variable region for somatic hypermutation (SHM) or switch regions leading to class switch recombination (CSR). However, AID also plays a role in accumulating unnecessary mutations across the genome. Mis-targeting of AID results in the initiation of tumor development and leads to greater drug resistance among cancer cells when continually expressed. To identify an AID inhibitor, a small molecule library will be screened in collaboration with NCATS core facility at NIH. To confirm biological function, inhibitors will be examined in an in vitro murine B-cell activation assay and subsequent secondary validation screens. Top molecules will be further screened to identify inhibitory efficacy against a wild type primary splenocytes assay. Using these approaches, we hope to identify a small molecule with great efficacy and low toxicity for use as a molecular probe to further characterize AID's intricacies, or even as a therapeutic. A FRET based analysis of cytosine deamination, was developed to identify potential inhibitors of AID catalytic activity. This screen has two signal output, Read 1 evaluates the AID inhibition response. The second readout (Read 2) evaluates UDG response and is uses as a counterscreen to exclude false positive inhibitors. Inhibition in AID and inactivity in the UDG signal is the desired outcome for this assay.
PROTOCOL TABLE SEQUENCE No. (e.g., 1, 2, 3, etc.); PARAMETER (e.g., Cells, Incubation, Reagent, etc.); VALUE; DESCRIPTION 1a; Reagent; 3 uL; [4/3x] 1 uM AID/2.67 U/mL UDG 1b; Reagent; 3 uL; 2 U/mL UDG 1c; Reagent; 3 uL; 1 uM AID 2a; Compound; 46 nL; Follow-up plates (0.64 uM - 10 mM) 2b; Control; 46 nL; ATA ([…] - 10 mM) 3; Time; 10 min; incubation at room temperature 4; Reagents; 1 uL; [4x] 250 nM DJC20 / 250 nM DJC23 [Substrate] 5; Time; 4 hr; incubation at room temperature 6; Reagent; 4 uL; [2x] 250 mM NaOH 7; Time; 15 sec; centrifuge at 1000 rpm 8; Time; 30 min; incubation at room temperature 9a; Detection; fluorescence (Read 1: AID); EnVision (PerkinElmer) plate reader, 540 excitation and 590 emission filters 9b; Detection; fluorescence (Read 2: UDG); EnVision (PerkinElmer) plate reader, 560 excitation and 665 emission filters NOTES (numbers refer to sequence above) 1a; Reagents were dispensed in a medium-binding black solid-bottom Greiner plates (789176F) using a BioRptr liquid dispenser. Dispense 3 uL of [4/3x] 1 uM AID (provided by Kohli lab) and [4/3x] 2 U/mL UDG (NEB M0280L) into columns 1, 2, 5 to 48. 1b; Dispense 3 uL of [4/3x] 2 U/mL UDG into column 3. 1c; Dispense 3 uL of [4/3x] 1 uM AID into column 4. 2a; Compound (7-points [uM]: 0.64; 3.2; 16; 80; 400; 2,000; 10,000; […]) double pin-transferred (Dip Factor = 2) using the Kalypsys (Wako USA) pintool equipped with a 1536 pinhead for a final concentration range of 7.32 nM - 114 uM. 2b; 10 mM Aurintricarboxylic Acid (Sigma A1895) (ATA, 8-point, n = 2, 1:2.5 dilution in column 2) double pin-transferred (Dip Factor = 2) using the Kalypsys (Wako USA) pintool equipped with a 1536 pinhead for a [final] range of 186 nM - 114 uM. 3; Room temperature incubation. 4; Dispense 1 uL of substrate mixture from the Kohli lab [4x] […] DJC20 and [4x] 250 nM DJC23 into columns 1 to 48 . 5; Room temperature incubation. 6; Dispense 4 uL of substrate mixture [2x] 250 mM NaOH into columns 1 to 48. 7; Centrifugation step to remove bubbles. […]

Structure (SMILES) | activity change, negative = inhibition | Potency
O=c1cc2nc(-c3ccccc3)nc(SCCOCCOc3ccccc3)n2[nH]1 | -151% | 
O=c1cc2nc(-c3ccccc3)nc(SCCN3CCC(F)(F)CC3)n2[nH]1 | 3.23% | 
CN1CCN(CCCSc2nc(-c3ccccc3)nc3cc(=O)[nH]n23)CC1 | -9.4% | 
Cn1ccnc1CCSc1nc(-c2ccccc2)nc2cc(=O)[nH]n12 | -5.27% | 
Cc1noc(C)c1CCSc1nc(-c2ccccc2)nc2cc(=O)[nH]n12 | -26.1% | 
O=c1cc2nc(-c3ccccc3)nc(SCCCc3ccncc3)n2[nH]1 | 4.99% | 
O=c1cc2nc(-c3ccccc3)nc(SCCCn3ccnc3)n2[nH]1 | -4.89% | 
COc1ccccc1OCCSc1nc(-c2ccc(C(C)(C)C)cc2)nc2cc(=O)[nH]n12 | 0.173% | 
O=C(O)C1=CC(=C(c2ccc(O)c(C(=O)O)c2)c2ccc(O)c(C(=O)O)c2)C=CC1=O |  | 31.6 µM (active)
CC(C)c1ccc2c(c1)c(SC(C)(C)C)c(CC(C)(C)C(=O)O)n2Cc1ccc(Cl)cc1 | -8.89% | 
